# Among all 310,000 compounds or so, about 14,000 (4.5%) showed an effect of 50% or more. The effect is printed as a negative number. The sample as a whole holds a higher share of strong results than the screen did.
# Biological target: human ether-à-go-go-related gene (hERG) potassium channel (human, UniProt Q12809)
# Experiment: primary screen, population patch clamp on CHO cells stably expressing hERG; higher = less effect of the substance
# 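Note: peak tail current of the secondary pulse compared with the same well before compound.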
# Sequence of human ether-à-go-go-related gene (hERG) potassium channel (Q12809 whole entry, looked up): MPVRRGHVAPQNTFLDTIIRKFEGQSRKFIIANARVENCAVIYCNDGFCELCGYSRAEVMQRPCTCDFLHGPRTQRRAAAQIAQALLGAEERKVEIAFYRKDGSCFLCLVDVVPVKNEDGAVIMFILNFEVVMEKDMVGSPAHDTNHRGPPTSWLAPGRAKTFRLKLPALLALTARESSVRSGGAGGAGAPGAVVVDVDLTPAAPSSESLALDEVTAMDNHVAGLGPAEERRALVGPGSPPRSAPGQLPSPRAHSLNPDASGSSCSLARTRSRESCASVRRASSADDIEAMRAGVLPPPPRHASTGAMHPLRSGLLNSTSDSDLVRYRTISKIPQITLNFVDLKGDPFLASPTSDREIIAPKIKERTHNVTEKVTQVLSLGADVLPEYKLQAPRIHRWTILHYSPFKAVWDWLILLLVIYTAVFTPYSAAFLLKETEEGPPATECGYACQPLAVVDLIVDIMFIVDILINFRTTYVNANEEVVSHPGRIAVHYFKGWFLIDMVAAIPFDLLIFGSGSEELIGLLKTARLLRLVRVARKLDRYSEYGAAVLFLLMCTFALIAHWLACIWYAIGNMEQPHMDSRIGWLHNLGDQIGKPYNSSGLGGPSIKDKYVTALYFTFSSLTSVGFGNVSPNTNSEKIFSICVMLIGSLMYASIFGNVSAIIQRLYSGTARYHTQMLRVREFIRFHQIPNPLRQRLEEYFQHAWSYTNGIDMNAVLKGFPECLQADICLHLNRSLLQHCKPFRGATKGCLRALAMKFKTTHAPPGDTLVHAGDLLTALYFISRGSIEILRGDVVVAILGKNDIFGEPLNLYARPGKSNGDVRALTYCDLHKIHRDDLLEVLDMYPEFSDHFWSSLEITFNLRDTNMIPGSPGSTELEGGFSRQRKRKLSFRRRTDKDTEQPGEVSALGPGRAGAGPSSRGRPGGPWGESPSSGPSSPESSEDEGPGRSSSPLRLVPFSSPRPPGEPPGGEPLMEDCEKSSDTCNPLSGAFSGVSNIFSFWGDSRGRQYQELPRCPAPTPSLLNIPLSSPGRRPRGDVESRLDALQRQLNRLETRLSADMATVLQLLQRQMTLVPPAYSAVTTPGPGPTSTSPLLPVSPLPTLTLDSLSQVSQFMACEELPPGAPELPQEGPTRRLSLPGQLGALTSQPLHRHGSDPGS
row,Structure (SMILES),"hERG current change (%, negative = inhibition) at 10uM [%]"
1,C=C1CC(C)OC(c2ccccc2OCC(O)CN2CCCCC2)C1 (stereo not shown),-72.4
2,CCOc1ccc(N2C(=O)/C(=C/c3ccco3)N(C)C2=S)cc1,-4.46
3,COc1ccc(-n2c(=O)[nH]cc(C(=O)Nc3ccc4c(c3)OCCO4)c2=O)cc1OC,6.18
4,Cc1cc(N2CCN(C)CC2)ccc1NC(=O)c1ccc(-c2ccc(Cl)cc2)o1,-80
5,Cn1nccc1CNC(=O)c1ccnn1C,14.9
6,COc1ccc(-c2cc(C(=O)N/N=C(\C)c3cccnc3)c3ccccc3n2)c(OC)c1,1.6
7,Cc1ccc(S(=O)(=O)N(C)C)cc1NC(=O)COC(=O)CSc1ccccc1,-21.3
8,CCOC(=O)c1c(C)n(CC(O)CN2CCOCC2)c2cc(Br)c(OC)cc12.Cl (stereo not shown),-24
9,O=C(C1CC=CCC1)N1CCC(CO)(Cc2ccc(Cl)cc2)CC1 (stereo not shown),-7.77
10,COc1ccc(C(CNC(=O)COc2c(C)cc(C)cc2C)N2CCOCC2)cc1 (stereo not shown),-12.1
11,CCCCCn1c(NCc2ccco2)nc2ccccc21,-74.8
12,Cc1ccccc1Cn1nc(C)c(NC(=O)c2nc3n(n2)C(C(F)F)CC(C)N3)c1C (stereo not shown),0.0862
13,N#Cc1ccccc1NCC(=O)N1CCN(S(=O)(=O)c2ccccc2)CC1,-1.49
14,COc1ccc(CNC(=O)CCc2nc3cc(S(=O)(=O)N(C)C)ccc3n2C)cc1OC,14.3
15,Cc1ccccc1CNC(=O)CCCn1ncn2c(cc3occc32)c1=O,-14.7
16,O=C(Nc1nc2ccccc2n1CCN1CCOCC1)c1ccc(Cl)cc1,1.72
17,O=C(CN1CCN(c2ccccc2O)CC1)NC(c1ccccc1)c1ccccc1,-22.7
18,O=C(C1=C[C@H](C2CCCCC2)C[C@H](OCCCCO)O1)N1CCN(Cc2ccccc2)CC1,-46.4
19,COc1ccc(-c2nc(N)n[nH]2)cc1OC,18.9
20,O=C(CCc1ccccc1)N1CCN(c2ccc([N+](=O)[O-])cc2)CC1,-73.1
21,O=C(COc1ccc2ccccc2c1)NNC(=O)c1ccc([N+](=O)[O-])cc1,-1.08
22,c1ccc(CN2CCN(c3nc4ccccc4s3)CC2)cc1,11.8
23,CCC(C)(C)NC(=O)c1ccc2c(c1)S(=O)(=O)c1ccccc1C2=O,-16.8
24,CCCCN(CC)Cc1ccc(CNC(=S)Nc2c(C)cc(C)cc2C)o1,-54.8
25,COc1ccc2oc(C(=O)OC(C)C(=O)N3CCC(C)CC3)c(C)c2c1 (stereo not shown),-5.44

# From publication PMC4336329 (PLoS ONE, 2015)
